Test results published in PubChem BioAssay (NCATS).
Records with an inconclusive call do not appear. Where a call stands in place of a potency, no number is given. Unmarked numbers belong to inactive results. The source made the active and inactive calls. Calls follow the shape of the dose curve; as a rule, active = well fitted cell-killing curve with a large enough effect; inconclusive = small, poorly fitted or top-dose-only effect, or effect the other way; inactive = flat fitted curve, though single readings scatter.

Tests used:
Experiment in all cases: Primary qHTS to identify gynecologic anti-cancer compounds using libraries of approved drugs and bioactive compounds (AID 1345084); also: nearly all actives have a fitted effect of over 55% in size
C33A = conditions: Gynecologic cancer cell panel viability, ATPlite luminescence, 48 h; series mostly up to 57.5 µM
Procedure, shortened: (§1)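 In this quantitative HTS, cell killing is estimated from loss of ATP-dependent luciferase light. Cells see five compound concentrations over a 48 h exposure.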

CASKI = conditions: Gynecologic cancer cell panel viability, ATPlite luminescence, 48 h; series mostly up to 57.5 µM
Procedure, shortened: as §1

Es-2 = conditions: Gynecologic cancer cell panel viability, ATPlite luminescence, 48 h; series mostly up to 57.5 µM
Procedure, shortened: as §1

HeLa = conditions: Gynecologic cancer cell panel viability, ATPlite luminescence, 48 h; series mostly up to 57.5 µM
Procedure, shortened: as §1

Hek293T = conditions: Gynecologic cancer cell panel viability, ATPlite luminescence, 48 h, control line for the selectivity index; series mostly up to 57.5 µM
Procedure, shortened: as §1

JEG-3 = conditions: Gynecologic cancer cell panel viability, ATPlite luminescence, 48 h; series mostly up to 57.5 µM
Procedure, shortened: as §1

OV90 = conditions: Gynecologic cancer cell panel viability, ATPlite luminescence, 48 h; series mostly up to 57.5 µM
Procedure, shortened: as §1

PA-1 = conditions: Gynecologic cancer cell panel viability, ATPlite luminescence, 48 h; series mostly up to 57.5 µM
Procedure, shortened: as §1

SKOV3 = conditions: Gynecologic cancer cell panel viability, ATPlite luminescence, 48 h; series mostly up to 57.5 µM
Procedure, shortened: as §1

Tov-21-G = conditions: Gynecologic cancer cell panel viability, ATPlite luminescence, 48 h; series mostly up to 57.5 µM
Procedure, shortened: as §1

Tov112D = conditions: Gynecologic cancer cell panel viability, ATPlite luminescence, 48 h; series mostly up to 57.5 µM
Procedure, shortened: as §1
Potency is read from the fitted curve at half-maximal effect.

For `C=CC1C(OC2OC(CO)C(O)C(O)C2O)OC=C2C(=O)N3C(C(=O)O)Cc4c([nH]c5ccccc45)C3CC21` (stereo not drawn), the Potency (C33A) was “inactive”, the Potency (CASKI) was “inactive” and the Potency (Es-2) was “inactive”. The Potency (HeLa) was “inactive”, the Potency (Hek293T) was “inactive” and the Potency (JEG-3) was “inactive”. The Potency (OV90) was “inactive”, the Potency (PA-1) was “inactive” and the Potency (SKOV3) was “inactive”. The Potency (Tov-21-G) was “inactive” and the Potency (Tov112D) was “inactive”.
For `COC(=O)C1=CO[C@@H](O[C@@H]2O[C@H](CO)[C@@H](O)[C@H](O)[C@H]2O)C2C1C(=O)C[C@H]2C` (stereo partly drawn), the Potency (C33A) was “inactive”, the Potency (CASKI) was “inactive” and the Potency (Es-2) was “inactive”. The Potency (HeLa) was “inactive”, the Potency (Hek293T) was “inactive” and the Potency (JEG-3) was “inactive”. The Potency (OV90) was “inactive”, the Potency (PA-1) was “inactive” and the Potency (SKOV3) was “inactive”. For the same molecule, the Potency (Tov-21-G) was “inactive” and the Potency (Tov112D) was “inactive”.
For `CC(O)(CC(=O)O)CC(=O)OCc1ccc(O[C@@H]2O[C@H](CO)[C@@H](O)[C@H](O)[C@H]2O)cc1` (stereo partly drawn), the Potency (C33A) was “inactive”, the Potency (CASKI) was “inactive” and the Potency (Es-2) was “inactive”. For the same molecule, the Potency (HeLa) was “inactive”, the Potency (Hek293T) was “inactive” and the Potency (JEG-3) was “inactive”. The Potency (OV90) was “inactive”, the Potency (PA-1) was “inactive” and the Potency (SKOV3) was “inactive”. For the same molecule, the Potency (Tov-21-G) was “inactive” and the Potency (Tov112D) was “inactive”.
`CC12CCC(=O)C=C1C(O)CC1C2C(O)CC2(C)C1CC[C@]2(O)C(=O)CO` (stereo partly drawn) gave an activity change, negative = cytotoxicity (C33A) of 4.59% [at 11.6 µM], an activity change, negative = cytotoxicity (CASKI) of -0.604% [at 11.6 µM] and an activity change, negative = cytotoxicity (Es-2) of 1.39% [at 11.6 µM]. The activity change, negative = cytotoxicity (HeLa) was 6.62% [at 11.6 µM], the activity change, negative = cytotoxicity (Hek293T) was 5.48% [at 11.6 µM] and the activity change, negative = cytotoxicity (JEG-3) was 6.5% [at 11.6 µM]. The activity change, negative = cytotoxicity (OV90) was 9.39% [at 11.6 µM], the activity change, negative = cytotoxicity (PA-1) was -1.22% [at 11.6 µM] and the activity change, negative = cytotoxicity (SKOV3) was -0.607% [at 11.6 µM]. It also gave an activity change, negative = cytotoxicity (Tov-21-G) of -3.93% [at 11.6 µM] and an activity change, negative = cytotoxicity (Tov112D) of 12.3% [at 11.6 µM].
Work on `CC(=O)O[C@@H]1[C@H](O[C@@H]2O[C@@H](CO)[C@H](O)[C@H]2O)[C@@H](O[C@@H]2O[C@@H](C)[C@H](O[C@@H]3OC[C@@H](O)[C@H](O)[C@H]3O)[C@@H](O)[C@H]2O)[C@H](OC(=O)[C@]23CCC(C)(C)C[C@H]2C2=CCC4[C@@]5(C)CC[C@H](O[C@@H]6O[C@H](C(=O)O)[C@@H](O)[C@H](O)[C@H]6O[C@@H]6O[C@H](CO)[C@H](O)[C@H](O)[C@H]6O)[C@@](C)(C=O)C5CC[C@@]4(C)[C@]2(C)CC3)O[C@@H]1C` (stereo partly drawn) yielded an activity change, negative = cytotoxicity (C33A) of 4.84% [at 6.55 µM], an activity change, negative = cytotoxicity (CASKI) of 4.57% [at 6.55 µM] and an activity change, negative = cytotoxicity (Es-2) of 4.09% [at 6.55 µM]. The activity change, negative = cytotoxicity (HeLa) was 11.1% [at 6.55 µM], the activity change, negative = cytotoxicity (Hek293T) was 2.65% [at 6.55 µM] and the activity change, negative = cytotoxicity (JEG-3) was 11.6% [at 6.55 µM]. The activity change, negative = cytotoxicity (OV90) was 12.8% [at 6.55 µM], the activity change, negative = cytotoxicity (PA-1) was 11.1% [at 6.55 µM] and the activity change, negative = cytotoxicity (SKOV3) was 0% [at 6.55 µM]. For the same molecule, the activity change, negative = cytotoxicity (Tov-21-G) was 4.85% [at 6.55 µM] and the activity change, negative = cytotoxicity (Tov112D) was 12.7% [at 6.55 µM].
Work on `CC1(C)CC[C@]2(C(=O)O[C@@H]3O[C@H](CO)[C@@H](O)[C@H](O)[C@H]3O)CC[C@]3(C)C(=CCC4[C@@]5(C)CC[C@H](O[C@@H]6O[C@H](C(=O)O)[C@@H](O)[C@H](O)[C@H]6O)[C@@](C)(CO)C5CC[C@]43C)C2C1` (stereo partly drawn) yielded an activity change, negative = cytotoxicity (C33A) of 9.39% [at 11.6 µM], an activity change, negative = cytotoxicity (CASKI) of 1.03% [at 11.6 µM] and an activity change, negative = cytotoxicity (Es-2) of 1.13% [at 11.6 µM]. It also gave an activity change, negative = cytotoxicity (HeLa) of -10.8% [at 11.6 µM], an activity change, negative = cytotoxicity (Hek293T) of 5.9% [at 11.6 µM] and an activity change, negative = cytotoxicity (JEG-3) of -2.45% [at 11.6 µM]. It also gave an activity change, negative = cytotoxicity (OV90) of 8.98% [at 11.6 µM], an activity change, negative = cytotoxicity (PA-1) of 2.88% [at 11.6 µM] and an activity change, negative = cytotoxicity (SKOV3) of 0% [at 11.6 µM]. It also gave an activity change, negative = cytotoxicity (Tov-21-G) of 2.2% [at 11.6 µM] and an activity change, negative = cytotoxicity (Tov112D) of 2.24% [at 11.6 µM].
`CO/N=C(/C(=O)N[C@@H]1C(=O)N2C(C(=O)O)=C(Cn3ccc(=N)n3CCO)CS[C@H]12)c1csc(N)n1` was tested, and the Potency (C33A) was “inactive”, the Potency (CASKI) was “inactive” and the Potency (Es-2) was “inactive”. The Potency (HeLa) was “inactive”, the Potency (Hek293T) was “inactive” and the Potency (JEG-3) was “inactive”. For the same molecule, the Potency (OV90) was “inactive”, the Potency (PA-1) was “inactive” and the Potency (SKOV3) was “inactive”. For the same molecule, the Potency (Tov-21-G) was “inactive” and the Potency (Tov112D) was “inactive”.
For `CC(C)(O)C1CCC(C)(C2CCC3(C)C4CCC5C(C)(C(=O)OC6OC(CO)C(O)C(O)C6O)C(O)CC(O)C56CC46CCC23C)O1` (stereo not drawn), the Potency (C33A) was “inactive”, the Potency (CASKI) was “inactive” and the Potency (Es-2) was “inactive”. The Potency (HeLa) was “inactive”, the Potency (Hek293T) was “inactive” and the Potency (JEG-3) was “inactive”. The Potency (OV90) was “inactive”, the Potency (PA-1) was “inactive” and the Potency (SKOV3) was “inactive”. For the same molecule, the Potency (Tov-21-G) was “inactive” and the Potency (Tov112D) was “inactive”.
For `C/C1=C\CCC(C)CCO[C@@H]2O[C@H](CO[C@@H]3OC[C@H](O)[C@H](O)[C@H]3OC1=O)[C@@H](O)[C@H](O)[C@H]2O` (stereo partly drawn), the Potency (C33A) was “inactive”, the Potency (CASKI) was “inactive” and the Potency (Es-2) was “inactive”. The Potency (HeLa) was “inactive”, the Potency (Hek293T) was “inactive” and the Potency (JEG-3) was “inactive”. For the same molecule, the Potency (OV90) was “inactive”, the Potency (PA-1) was “inactive” and the Potency (SKOV3) was “inactive”. For the same molecule, the Potency (Tov-21-G) was “inactive” and the Potency (Tov112D) was “inactive”.
`C/C=C/c1ccc2c(c1)[C@@H](C)[C@H](c1ccc(O)cc1)O2` was tested, and the Potency (C33A) was “inactive”, the Potency (CASKI) was “inactive” and the Potency (Es-2) was “inactive”. The Potency (HeLa) was “inactive”, the Potency (Hek293T) was “inactive” and the Potency (JEG-3) was “inactive”. The Potency (OV90) was “inactive”, the Potency (PA-1) was “inactive” and the Potency (SKOV3) was “inactive”. For the same molecule, the Potency (Tov-21-G) was “inactive” and the Potency (Tov112D) was “inactive”.
In the case of `COC(=O)C[C@H]1[C@]2(C)C3=C(C)[C@H](c4ccoc4)C[C@H]3O[C@@H]2[C@H](OC(C)=O)C2[C@](C)(C(=O)OC)C=CC(=O)[C@@]21C` (stereo partly drawn), the Potency (C33A) is reported as “inactive”, the Potency (CASKI) is reported as “inactive” and the Potency (Es-2) is reported as “inactive”. For the same molecule, the Potency (HeLa) was “inactive”, the Potency (Hek293T) was “inactive” and the Potency (JEG-3) was “inactive”. For the same molecule, the Potency (OV90) was “inactive”, the Potency (PA-1) was “inactive” and the Potency (SKOV3) was “inactive”. For the same molecule, the Potency (Tov-21-G) was “inactive” and the Potency (Tov112D) was “inactive”.
`CC1(C)CC[C@]2(C(=O)O)[C@H](O)C[C@]3(C)C(=CCC4[C@@]5(C)CC[C@H](O[C@@H]6O[C@H](CO[C@@H]7OC[C@H](O)[C@H](O)[C@H]7O[C@@H]7OC[C@@H](O)[C@H](O)[C@H]7O)[C@@H](O)[C@H](O)[C@H]6O[C@@H]6O[C@H](CO)[C@@H](O)[C@H](O)[C@H]6O)C(C)(C)C5CC[C@]43C)[C@@H]2C1` (stereo partly drawn) gave an activity change, negative = cytotoxicity (C33A) of -1.17% [at 11.6 µM], an activity change, negative = cytotoxicity (CASKI) of 15.8% [at 11.6 µM] and an activity change, negative = cytotoxicity (Es-2) of -1.47% [at 11.6 µM]. For the same molecule, the activity change, negative = cytotoxicity (HeLa) was 4.13% [at 11.6 µM], the activity change, negative = cytotoxicity (Hek293T) was 5.35% [at 11.6 µM] and the activity change, negative = cytotoxicity (JEG-3) was 8.72% [at 11.6 µM]. It also gave an activity change, negative = cytotoxicity (OV90) of 15.1% [at 11.6 µM], an activity change, negative = cytotoxicity (PA-1) of -2.35% [at 11.6 µM] and an activity change, negative = cytotoxicity (SKOV3) of 21.8% [at 11.6 µM]. For the same molecule, the activity change, negative = cytotoxicity (Tov-21-G) was -13.8% [at 11.6 µM] and the activity change, negative = cytotoxicity (Tov112D) was 1.64% [at 11.6 µM].
In the case of `C[C@@H]1CCC/C=C/[C@H]2CC(=O)C[C@@H]2[C@@H](O)/C=C/C(=O)O1`, the Potency (C33A) is reported as “inactive”, the Potency (CASKI) is reported as “inactive” and the Potency (Es-2) is reported as “inactive”. The Potency (HeLa) was “inactive”, the Potency (Hek293T) was “inactive” and the Potency (JEG-3) was “inactive”. For the same molecule, the Potency (OV90) was 20 µM (active), the Potency (PA-1) was “inactive” and the Potency (SKOV3) was “inactive”. For the same molecule, the Potency (Tov-21-G) was “inactive” and the Potency (Tov112D) was “inactive”.
